TIM10 inh: inhibits growth of TIM10 yeast strain. S. cerevisiae TIM10 strain growth, BacTiter-Glo luminescence, 24 h. inhibition, % at 10 µM. hit rate 1.4% among 330,000. AID 463195;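 active = inhibition of 40% or more at the single tested concentration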;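 also: wild-type TIM10 isogenic control strain grown at permissive 25 °C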
tim10-1 inh: growth inhibitors of tim10-1 mutant yeast. AID 463190. hit rate 2.2% among 330,000. inhibition, % at 20 µM. S. cerevisiae tim10-1 ts strain growth, BacTiter-Glo, 24 h;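 active = inhibition of at least 40%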;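 also: mutant grown at 25 °C; 0% = DMSO wells with yeast and 100% = wells holding no yeast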
tim23-1 inh: inhibits growth of tim23-1 mutant yeast. S. cerevisiae tim23-1 growth, BacTiter-Glo luminescence, 24 h. inhibition, % at 20 µM. hit rate 1.3% among 330,000. AID 463212;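 active = growth inhibition of the mutant yeast at or above 50%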;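 also: temperature-sensitive mutant grown at 25 °C; plate controls were DMSO-treated mutant yeast for no effect and medium wells lacking yeast for full effect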
PfHsp90 yeast 2: inhibits growth of yeast expressing Plasmodium falciparum Hsp90 | inhibition, % at 9.4 µM | S. cerevisiae expressing PfHsp90, BacTiter-Glo ATP, 48 h; yeast lacking PDR1 and PDR3 efflux regulators | hit rate 0.32% among 310,000;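 active = every replicate shows inhibition above about 80%, whatever the replicate mean, limit read from the data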;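 also: 0% = DMSO neutral controls and 100% = 20 µM radicicol positive controls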
SKKanGAS inh: blocks kanamycin growth of S. pyogenes SKKanGAS strain. inhibition, % at 7.5 µM. BacTiter-Glo, 6 h. hit rate 1.3% among 300,000;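 active = mean replicate score, as percent of positive control median, at least 50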;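 also: strain carries kanamycin resistance gene driven by streptokinase promoter and grows in 40 µg/ml kanamycin; loss of luminescence reflects streptokinase promoter inhibition or plain growth inhibition; 0% = median of DMSO wells and 100% = positive control at its reference dose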
tim10-1 conf: confirmation of tim10-1 mutant yeast growth inhibitors; shares compounds with tim10-1 inh; S. cerevisiae tim10-1 ts strain growth, BacTiter-Glo, 24 h; inhibition, % at 20 µM; hit rate 56% among 7,400;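 active = inhibition of yeast growth at or above a set limit in either of two repeat tests at 20 µM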;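 also: tim10-1 mutant grown at permissive 25 °C to find synthetic lethal compounds; 0% = DMSO yeast wells and 100% = medium wells without yeast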
* marks the source's active call; other numbers are inactive results; nt = no result shown. Most compounds without a hit are left out; they make up all but 4.4% or so of the library.

SMILES	TIM10 inh	tim10-1 inh	tim23-1 inh	PfHsp90 yeast 2	SKKanGAS inh	tim10-1 conf
CSc1ncc(C(=O)Nc2ccc(C(C)=O)cc2)c(-c2ccccc2)n1	-5	11	4	6	4	nt
CCOc1ccccc1N1CC(C(=O)Nc2cc(S(C)(=O)=O)ccc2Cl)CC1=O (stereo not drawn)	-3	3	-3	nt	-21	nt
O=C1COc2ccc(N3C(=O)c4ccccc4C3=O)cc2N1	10	7	-1	nt	0	nt
Cc1ccc(C(=O)Nc2nc3ccc(S(C)(=O)=O)cc3s2)o1	26	44*	44	nt	12	38*
O=C(NCCc1cccc(F)c1)C1CCC(=O)N(CCCc2ccccc2)C1 (stereo not drawn)	13	4	-6	-5	-7	nt
O=C(C1CCCN(c2ncnc3c2nc2n3CCCCC2)C1)N1CCN(c2cccc(Cl)c2)CC1 (stereo not drawn)	8	41*	24	-2	19	4
COc1ccc(C(=O)NC(=S)Nc2ccc(CN3CCOCC3)cc2)cc1OC	15	10	18	nt	13	nt
Fc1ccc(CNc2nc(-c3ccccc3)nc3ccccc23)cc1	17	-3	21	-25	3	nt
Cc1ccc2c(CC(=O)O)coc2c1C	-13	41*	24	26	-3	17
COc1ccc(/C(N)=N/OC(=O)CC2CCCCC2)cc1OC	18	51*	19	-18	-2	61*
CCc1ccc(-c2cc3c(=O)n(CC(=O)NCCCN4CCC(Cc5ccccc5)CC4)nc(C)n3n2)cc1	-38	53*	36	-2	-8	-80
Cc1ccc(NC(=O)c2ncn(CC(=O)NCC(C)c3ccccc3)n2)cc1C (stereo not drawn)	-18	1	24	-6	nt	nt
COc1ccc(-n2nc3c(c2NC(=O)CCCl)CSC3)cc1	11	-10	4	3	-5	nt
CCc1ccc(-c2ccc3nnc(SC)n3n2)cc1	17	56*	42	-40	12	18
O=S(=O)(N/N=C1/CCCc2ccccc21)c1ccc(Br)cc1	36	42*	28	-43	10	24
Cc1cc(C)n(S(=O)(=O)c2cc(Cl)ccc2Cl)n1	-4	40*	27	16	-14	18
CCCCOC(=O)/C(=C/C=C/c1ccccc1)NC(=O)c1ccccc1	32	38	30	-39	-3	nt
Cc1cc(C)nc(OC(=O)c2c(Cl)cc(Cl)cc2Cl)n1	22	44*	36	15	-15	33*
N#C/C(=C/c1ccc(-c2ccc(Br)cc2)o1)C(=O)NC1CCCCC1	19	22	19	0	14	nt
Cc1ccc(CNC(=O)COC(=O)c2cccc(S(=O)(=O)N3CCCCC3)c2)cc1	1	14	21	12	nt	nt
CCC(=O)NC(=S)Nc1cccc(NC(=O)c2ccccc2Cl)c1	30	45*	47	0	6	23
Cc1ccc(C)c(-c2nnc(NC(=O)Cc3ccccc3)o2)c1	-6	-1	1	-26	22	nt
CCN(CC(=O)Nc1cc(Cl)ccc1C)C(=O)c1ccc2c(c1)NC(=O)C(C)S2 (stereo not drawn)	-6	-13	-7	0	18	nt
Cc1nn(C)c(C(=O)Sc2ccccc2)c1[N+](=O)[O-]	22	5	34	7	-2	nt
NNC(=O)c1ccc(COc2ccc3ccccc3c2)o1	4	42*	33	38	11	13
SMILES	TIM10 inh	tim10-1 inh	tim23-1 inh	PfHsp90 yeast 2	SKKanGAS inh	tim10-1 conf
Cc1ccc(NC(=O)CCS(=O)(=O)c2cccc3nonc23)cc1	-18	11	18	-3	1	nt
Cc1ccc(NC(=O)CCCCCN2C(=O)[C@@H]3Cc4ccccc4CN3C2=O)c(C)c1	5	19	14	2	-8	nt
CC(C)C(=O)Nc1cccc(-c2nc3ccccc3c(=O)o2)c1	12	19	18	16	1	nt
Cc1ccc([N+](=O)[O-])cc1NC(=O)CN(C(=O)c1ccccc1Cl)C1CCCCC1	20	40*	31	-3	11	17
CCOC(=O)c1c(NC(=S)N2CCN(C)CC2)sc(C)c1-c1ccccc1	28	43*	45	-7	50*	31*
CCn1nccc1C(=O)Nc1cc(Cl)cc(Cl)c1	35	41*	41	14	-2	24
CC(C)C[C@H](NC(=O)c1nc[nH]c1C(=O)NC(c1ccccc1)c1ccccc1)C(=O)OCc1ccccc1	5	14	16	-10	31	nt
CCOc1ccccc1NC1=C(Cl)C(=O)N(Cc2ccccc2)C1=O	24	44*	-3	-8	32	21
CC(C)NC(=O)Nc1cccc2c1O[C@H](CN(C)C(=O)NC(C)C)[C@@H](C)CN([C@H](C)CO)C2=O	2	-14	2	14	nt	nt
C[C@H](C[C@H](O)[C@H]1OC1(C)C)C1=C2C[C@H](O)C3[C@@]4(C)CCC(=O)C(C)(C)C4CC[C@]3(C)[C@@]2(C)CC1 (stereo partly drawn)	9	11	37	23	nt	nt
O=C1C2CC=CCC2C(=O)N1Cc1ccccc1 (stereo not drawn)	-12	-12	-7	9	6	nt
CCOC(=O)c1nnc(-c2ccc(C)cc2)nc1Oc1ccc(Cl)cc1Cl	17	50*	43	14	-7	31*
COc1cccc(NC=C2C(=O)OC(C)(C)OC2=O)c1	-1	18	14	12	-1	nt
CCC1OC(=O)C(C)C(OC2C[C@@](C)(OC)C(O)C(C)O2)C(C)C(O[C@@H]2OC(C)CC(N(C)C)C2O)[C@](C)(O)CC(C)C(=NOCOCCOC)C(C)C(O)[C@]1(C)O (stereo partly drawn)	3	1	8	4	nt	nt
COc1cc(C2=NOC(C(=O)N3CCCc4ccccc43)C2)cc(OC)c1OC (stereo not drawn)	21	40*	24	12	1	26
COCCn1nnnc1C(CC(C)C)N1CCN(c2nc3ccccc3s2)CC1 (stereo not drawn)	25	44*	37	2	-1	32*
Cc1ccc(C2CC2C(=O)NNC(=S)Nc2cccc(C)c2)cc1 (stereo not drawn)	32	49*	23	nt	-4	16
N/C(=N\OC(=O)CCCc1ccccc1)c1ccc([N+](=O)[O-])cc1	24	46*	32	-12	-10	52*
CCn1cc([N+](=O)[O-])c(C(=O)Nc2nc3ccc(OC)cc3s2)n1	28	23	17	11	-5	nt
CCCn1cnc2c(sc3nc4c(cc32)CSC(C)(C)C4)c1=O	32	41*	29	-30	-9	8
CCOC(=O)C1=C(C)N=c2s/c(=C/c3ccccc3)c(=O)n2C1c1ccc(OC)c(OC)c1 (stereo not drawn)	-12	-3	13	-18	6	nt
COc1cc(/C=N/Nc2ccccc2[N+](=O)[O-])cc(OC)c1O	6	30	6	-26	-3	nt
CC(CC(=O)Nc1ncc([N+](=O)[O-])s1)c1ccccc1 (stereo not drawn)	30	43*	40	nt	nt	52*
CCOC(=O)N1CCN(C(=O)c2ccc(CSc3ccc(Cl)cc3)cc2)CC1	34	45*	38	30	1	45*
CCCSCCCNC(=O)c1ccc(C)c(NC(=O)C2=C(C)OCCS2)c1	-8	30	19	-15	1	nt
CC1CN(C(=O)Nc2ccc3snnc3c2)c2ccccc21 (stereo not drawn)	25	48*	48	19	0	22
